# Shown are actives, neighbours in structure and some others; about 6.8% of the full set was active somewhere.
# SW480 rereplic = inducers of DNA re-replication in SW480 colon cancer cells. SW480 DNA re-replication, Hoechst DNA content imaging, 48 h. Potency, µM (highest dose often 46.1 µM), without a hit: at the highest dose re-replication activation, usual class: activators. actives 1.8% (n = 340,000). AID 624297; also: % of control where 0% means no effect; nearly all actives have a fitted effect of over 55% in size
#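 SW480 cells exposed to compounds for 48 hr at 37 C, 5% CO2, then Hoechst-stained 40 min. Nuclear DNA content imaged by fluorescence scanning (405 nm excitation, 500-530 nm emission); re-replication scored as increased high-intensity nuclei.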
# PTAP TSG101 blk = blocks PTAP/TSG101 interaction to inhibit HIV-1 budding | AID 493005 | Potency, µM (doses to about 115 µM), for inactives: at the top dose activity change, negative = inhibition, hits mostly inhibitors | 340,000 tested, under 10 active | Fluorescence polarization, FITC-PTAP peptide / Tsg101 binding; active = well fitted inhibition curve with a large enough effect in the main read-out, with a control signal flat, not every such curve was filed as active; inconclusive = small, poorly fitted or top-dose-only effect, or effect the other way, or a change in a side signal; inactive = no such curve, though single readings can be large or run the other way; also: % of control where 0% means no effect
# Target sequence (Q99816 whole entry, looked up): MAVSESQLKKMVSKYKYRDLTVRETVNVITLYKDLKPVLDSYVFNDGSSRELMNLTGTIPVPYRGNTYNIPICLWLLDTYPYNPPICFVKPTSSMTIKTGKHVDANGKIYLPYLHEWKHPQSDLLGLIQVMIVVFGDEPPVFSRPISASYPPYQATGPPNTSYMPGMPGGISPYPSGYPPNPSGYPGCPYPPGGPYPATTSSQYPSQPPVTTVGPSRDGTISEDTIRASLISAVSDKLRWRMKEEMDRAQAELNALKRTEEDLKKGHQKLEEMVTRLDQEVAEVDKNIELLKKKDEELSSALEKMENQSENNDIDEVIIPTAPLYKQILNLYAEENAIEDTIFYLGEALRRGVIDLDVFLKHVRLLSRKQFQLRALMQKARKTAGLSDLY
#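 Fluorescence anisotropy tracks displacement of a FITC-tagged PTAP peptide (50 nM) from the Tsg101 binding domain (10 uM), following a 20 min room-temperature incubation at pH 7.5.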
# PINK1 modulator = PINK1 expression modulation; PINK1 immunofluorescence, high-content cytometry, 24 h; Potency, µM (top dose mostly 76.6 µM), inactives show at the highest dose activation (PINK1 increase), actives largely listed as activators; actives 0.2% (n = 410,000); AID 624263; active = well fitted activation curve with a large enough effect; inconclusive = small, poorly fitted or top-dose-only effect; cell line not stated here; also: % of control where 0% means no effect; nearly all actives have a fitted effect of over 65% in size
#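 PINK1 protein, normally rapidly degraded, was detected by immunofluorescence after 24 hour compound treatment of a stable cell line. Titration data (5 concentrations) came from laser-scanning cytometry, with CCCP-treated wells as controls.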
# KB-3-1 cytotox = KB-3-1 parental cell cytotoxicity; KB-3-1 viability, CellTiter-Glo ATP luminescence, 72 h; Potency, µM (doses to about 46.1 µM), hits mostly cytotoxic; actives 1.4% (n = 400,000); also: % is scaled to controls: 0 for no effect and ±100 for the full control effect; nearly all actives have a fitted effect of over 60% in size
#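 Screening of KB-3-1 cells (DMEM, 10% FBS, phenol-red free) ran from lowest to highest compound concentration; after 72 h at 37 °C viability was read luminescently and curves fitted.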
# MCF10A rereplic = DNA re-replication induction in MCF 10a cells; MCF 10A DNA re-replication, Hoechst nuclear intensity, 48 h; Potency, µM (top dose mostly 46.1 µM), for the others: top-dose activity, positive = re-replication, most hits filed as activators; actives 2.9% (n = 350,000); AID 624296; also: % of control where 0% means no effect; nearly all actives have a fitted effect of over 50% in size
# KB-V1 MDR tox = kills drug-selected multidrug resistant KB-V1 cells; Potency, µM (top dose mostly 46.1 µM), usual class: cytotoxic; actives 3.4% (n = 400,000); KB-V1 MDR cells viability, CellTiter-Glo, 72 h; also: % is scaled to controls: 0 for no effect and ±100 for the full control effect; nearly all actives have a fitted effect of over 60% in size
#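 Drug-selected KB-V1 cells, grown in DMEM lacking phenol red with 10% FBS, receive compound titrations; after three days at 37 degrees C, surviving cell ATP is quantified by CellTiter-Glo luminescence and responses normalized and curve-fitted.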
# Active calls of the source: *; i = inactive; ? = inconclusive; . = not tested or not shown; ! = not active in a repeat; [ ] = another dose, or the depositor's remark. Unless noted, calls follow the shape of the dose curve; as a rule, active = well fitted curve in the direction sought with a large enough effect; inconclusive = small, poorly fitted or top-dose-only effect, or another doubt; inactive = no such curve, though single readings can be large; an effect the other way counts as inactive or inconclusive. Potency is read from the fitted curve at half-maximal effect.
SMILES,SW480 rereplic,PTAP TSG101 blk,PINK1 modulator,KB-3-1 cytotox,MCF10A rereplic,KB-V1 MDR tox
CN(C)S(=O)(=O)c1ccc(C(=O)NCCS(=O)(=O)N2CCN(c3ccccc3)CC2)cc1,.,.,2.2%,.,.,.
FC(F)(F)c1cccc(Oc2nc(-c3ccccc3)nnc2C(F)(F)F)c1,-2.2%,-7.2%,6.7%,i,14.6µM*,i
CNc1nc(NCc2ccccc2)c2ccccc2n1,14.6%,-2.7%,9.1%,?,?,i
CCOC(=O)Nc1cc2c(c(N)n1)N=C(c1ccccc1)CN2,?,0.2%,4.0%,0.184µM*,?,0.13µM*
COc1cc(C2NC(=O)NC(c3ccccc3)=C2C(C)=O)c(Cl)cc1OCC(=O)O (stereo not given),4.11µM*,-3.5%,0.8%,?,7.2%,i
COc1cc(OC)nc(Oc2ccccc2C=O)n1,2.8%,-3.6%,1.5%,i,16.4µM*,i
O=C(CCCCCCC(=O)Nc1ccccc1)NO,3.66µM*,-0.1%,2.2%,8.2µM*,15µM*,1.3µM*
COc1c(C)cc(C(=O)C2CCCN(C(=O)C3=C(C)OCCO3)C2)cc1C (stereo not given),-10.3%,-8.5%,0.9%,i,-4.6%,20.6µM*
Cc1ccccc1Nc1cc(C(=O)NC2CCCC2)c2ccccc2n1,.,.,11.2%,i,.,i
CCOC(=O)N1CCN(C(=O)c2cc(-c3ccc(OCC)cc3)nc3ccccc23)CC1,4.61µM*,-3.1%,-1.0%[38.3 µM],4.61µM*,3.66µM*,2.31µM*
COc1nc(Nc2nc3ccccc3c(=O)[nH]2)nc2ccc(C)cc12,4.61µM*,-4.8%,9.4%,?,?,?
Cc1ccc(OCC(=O)Nc2c(C(=O)c3ccc(Cl)cc3)oc3ccccc23)cc1C,.,.,0.2%,.,.,.
CC(CN1CCc2nnc(CNC(=O)c3cccc(F)c3)n2CC1)c1ccccc1 (stereo not given),.,.,-0.3%,.,.,.
Cc1cccc(C(=O)Nc2sc3c(c2C(=O)O)CCCC3)c1,3.0%,-14.2%,1.3%,6.51µM*!,?,7.31µM*!
O=C(NCC(c1cccs1)N1CCOCC1)c1cccc([N+](=O)[O-])c1 (stereo not given),23.8%,-4.4%,9.2%,i,7.3%,i
Cc1ccc(CCNC(=O)c2nn(C)c3c2CS(=O)(=O)c2ccccc2-3)cc1,?,-13.5%,2.0%,i,0.6%,i
OCCCn1c(-c2ccccc2)csc1=Nc1ccccc1,-6.1%,-1.2%,1.0%,i,?,?
COc1ccc(C(NC(=O)c2cc(OC)ccc2OC)c2ccccc2)cc1 (stereo not given),?,-5.2%,3.8%,?,?,8.2µM*
Cc1ccc(NC(=O)CN2C(=O)S/C(=C\c3ccc(-c4cccc(C(=O)O)c4C)o3)C2=O)cc1C,?,?,1.6%,i,12.6µM*,i
Cc1noc(C)c1C(=O)N1CCC[C@@]2(CCN(Cc3nccs3)C2)C1,.,.,0.3%,.,.,.
Cc1ccsc1CN(C)c1ncnc2ccc(-c3ccc4c(c3)OCO4)cc12,.,.,.,?,.,i
COc1ccc(N2CCC(CNC(=O)Nc3ccccc3)C2)cc1 (stereo not given),-14.7%,-10.1%,0.5%[38.3 µM],i,19.3%,16.4µM*
CCC(C(=O)Nc1ccccc1F)n1nc(C)c2c(C)n(-c3ccccc3)nc2c1=O (stereo not given),29.1µM*,0.4%,3.8%,i,4.0%,i
Cc1ccccc1NC(=O)c1cccc(N2C(=O)C3CCCCC3C2=O)c1 (stereo not given),-6.6%,-1.9%,0.8%,i,-1.4%,i
Cc1ccc(CNC(=O)c2c[nH]n3c(=O)c(Cc4ccc(Cl)cc4)c(C)nc23)cc1,.,.,10.3%,i,.,i
SMILES,SW480 rereplic,PTAP TSG101 blk,PINK1 modulator,KB-3-1 cytotox,MCF10A rereplic,KB-V1 MDR tox
Cc1sc(NC(=O)c2ccco2)c(CN2CCN(Cc3ccccc3)CC2)c1C,?,-4.6%,6.4%,?,23.1µM*,?
CCn1c(=O)cc(SCC(=O)N2CCN(c3ccccc3OC)CC2)c2ccccc21,-0.4%,-8.0%,-0.3%[38.3 µM],i,8.4%,8.2µM*
COc1cccc(N2CCN(C(=O)c3[nH]c(C)c(C(C)=O)c3C)CC2)c1,7.08µM*,-7.8%,6.1%,6.31µM*,?,5.62µM*
COc1cc(C2NC(=O)NC(c3ccccc3)=C2C(C)=O)cc(Cl)c1OCC(=O)O (stereo not given),1.2%,-1.3%,1.6%,i,10.9%,i
COC(=O)C(=Cc1ccc(-c2ccsc2C(=O)OC)o1)C(=O)OC,5.8µM*,0.1%,-0.7%,?,25.9µM*,i
O=S(=O)(O)c1cc(O)c2c(N=Nc3ccc(Nc4ccccc4)c4c(S(=O)(=O)O)cccc34)cc(S(=O)(=O)O)cc2c1,-1.4%,.,.,.,-12.2%,.
Clc1ccccc1-c1nc2ccccc2c2nc3ccccc3n12,-8.0%,-4.4%,0.6%,?,9.7%,4.11µM*
CCc1cccc(NC(=O)Cn2nc(-c3ccc(OC)cc3)ccc2=O)c1,.,.,0.3%,i,.,?
O=C(Nc1cccc(S(=O)(=O)N2CCCC2)c1)c1cccc(S(=O)(=O)N2CCOCC2)c1,-8.1%,-6.1%,1.8%,i,4.2%,i
CCC(C(=O)OCC(=O)N1CCN(S(=O)(=O)c2ccc(C)cc2C)CC1)c1ccccc1 (stereo not given),-7.7%,-3.2%,2.1%,i,-1.9%,14.6µM*
Cc1cc(C)cc(OCC(O)CN2CCN(Cc3ccc4c(c3)OCO4)CC2)c1 (stereo not given),8.8%,-3.2%,-1.3%,i,16.4µM*,i
CC1CCc2c(sc(NC(=O)c3ccco3)c2C(=O)O)C1 (stereo not given),-13.1%,-10.0%,0.5%,?,0.2%,?
Cc1oc2ccc(O)cc2c1C(=O)OC(C)C,3.5%,-6.8%,-4.5%[38.3 µM],i,15.7%,i
Cc1cccc(Cn2c(Sc3nc(C)cs3)nc3c2c(=O)[nH]c(=O)n3C)c1,-8.3%,1.2%,-1.8%,i,0.3%,4.11µM*
O=C(Nc1cccnc1)c1cc(-c2ccccc2)on1,7.5%,-1.3%,0.0%,i,13.1%,i
CCOC(=O)C1=C(c2ccccc2)NC(N)=NC1c1ccc(OCc2ccc(Cl)cc2)c(OC)c1 (stereo not given),?,1.8%,0.2%,?,18.4µM*,i
Cc1cccc2cc(CN(C(=O)c3ccc(C(F)(F)F)cc3)C3CC3)c(N3CCC(O)CC3)nc12,.,.,0.4%,.,.,.
CCOc1ccc(NC(=O)CC2C(=O)N(c3ccc(OC)cc3)C(=O)N2CCc2cccs2)cc1 (stereo not given),-70.4%,-1.7%,8.4%,i,2.8%,18.4µM*
CCN1CCCC1CNC(=O)c1cnn(-c2ncc(C)c(-c3ccc(F)cc3)n2)c1C(C)C (stereo not given),.,.,-0.7%,.,.,.

# Compound activity from PubChem.
